Compound activity from PubChem.
hNpr1 antagonist: human Npr1 receptor antagonism; actives 1.6% (n = 76,000); AID 1347048; HEK293 hNpr1 GloSensor cGMP, ANP-stimulated luminescence; P16066; Potency, µM (doses to about 46.3 µM), actives largely listed as inhibitors; calls by dose curve; note: nearly all actives have a fitted effect of over 60% in size
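HEK293 cells stably expressing human Npr1 and cGMP GloSensor pGS-40F, loaded 2 h with 2% GloSensor reagent, given compound 30 min at room temperature. Luminescence read before and 20 min after 0.1 nM hNppA.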
3T3 cytotox: NIH 3T3 cell cytotoxicity. actives 4.3% (n = 94,000). Potency, µM (top dose mostly 96.7 µM), most hits filed as inhibitors. AID 1345082. NIH 3T3 viability, CellTiter-Glo ATP luminescence, 48-72 h; note: nearly all actives have a fitted effect of over 55% in size
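Mouse fibroblast NIH 3T3 cells, 400 per well, received compound via pintool and were incubated for 48 or 72 hr prior to CellTiter-Glo ATP luminescence measurement.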
HEK293 tox: cytotoxic compounds in HEK 293 cells | HEK 293 viability, ATP luminescence (CellTiter-Glo), 48-72 h | Potency, µM (highest dose often 115 µM), hits mostly inhibitors | actives 6.6% (n = 94,000) | AID 1345083; note: nearly all actives have a fitted effect of over 60% in size
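Read-out: CellTiter-Glo ATP luminescence. Cells: HEK 293, 250 cells/well. Exposure: 48 or 72 hr, 37 degree Celsius.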
FLuc inh: blocks purified firefly luciferase enzyme activity; AID 1347043; actives 2.5% (n = 76,000); Potency, µM (series often up to 115 µM), hits mostly inhibitors; P08659; purified P. pyralis luciferase, luminescence, biochemical; note: nearly all actives have a fitted effect of over 65% in size
Target sequence (P08659 whole entry, looked up): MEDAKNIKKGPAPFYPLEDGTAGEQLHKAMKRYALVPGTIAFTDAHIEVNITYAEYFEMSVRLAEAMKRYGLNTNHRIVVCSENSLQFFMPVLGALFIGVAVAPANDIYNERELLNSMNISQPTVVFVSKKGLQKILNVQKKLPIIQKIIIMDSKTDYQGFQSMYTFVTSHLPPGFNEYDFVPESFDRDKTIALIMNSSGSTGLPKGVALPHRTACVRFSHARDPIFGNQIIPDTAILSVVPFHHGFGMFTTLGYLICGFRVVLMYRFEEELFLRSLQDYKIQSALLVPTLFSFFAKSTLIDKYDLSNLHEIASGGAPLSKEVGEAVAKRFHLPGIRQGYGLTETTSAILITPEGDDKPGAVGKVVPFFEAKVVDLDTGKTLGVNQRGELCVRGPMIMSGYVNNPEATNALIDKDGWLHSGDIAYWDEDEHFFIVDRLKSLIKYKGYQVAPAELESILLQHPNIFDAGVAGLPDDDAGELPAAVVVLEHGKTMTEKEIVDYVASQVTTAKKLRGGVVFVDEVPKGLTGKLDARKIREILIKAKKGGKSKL
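Purified P. pyralis luciferase (10nM final) in 50mM Tris acetate pH 7.5, 10mM Mg acetate, 0.01% Tween-20, 0.05% BSA with 10uM D-luciferin and 10uM ATP. Compounds titrated qHTS. Luminescence imaged on CCD.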
GPT2 inhibitor: blocks human glutamate pyruvate transaminase 2; Potency, µM (doses to about 57.7 µM), most hits filed as inhibitors; Recombinant GPT2, coupled pyruvate oxidase/HRP Amplex Red fluorescence; Q8TD30; actives 0.25% (n = 100,000); note: nearly all actives have a fitted effect of over 60% in size
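Recombinant GPT2 (10ng/uL) with 250uM a-KG and 2mM L-alanine, 30 min at room temperature, in HEPES pH 7.5 buffer. Pyruvate detected by pyruvate oxidase/HRP/Amplex Red fluorescence after 30 min in the dark; AOA (50uM) as positive control.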
Numbers stand for hits; n = inactive; u = inconclusive; x = no result given. A selection: hits, their analogues and other compounds. The true share with any hit is near 10%. Unless noted, calls come from the whole dose curve; as a rule, active = well fitted curve in the direction sought with a large enough effect; inconclusive = small, poorly fitted or top-dose-only effect, or another doubt; inactive = no such curve, though single readings can be large; an effect the other way counts as inactive or inconclusive.

SMILES | hNpr1 antagonist | 3T3 cytotox | HEK293 tox | FLuc inh | GPT2 inhibitor
N#Cc1ccc(CN2CC3(Cc4ccccc4C(=O)N3)C2)cc1 | x | 35µM | u | x | n
O=C1CC2(CCN(Cc3ccc(C(F)(F)F)cc3)CC2)Oc2ccccc2N1c1ccccc1 | n | 25µM | 20µM | n | n
CC1CCC2(CC1)NC(=O)N(CC(=O)Nc1cccc(C(F)(F)F)c1)C2=O (configuration not stated) | n | u | 25µM | n | n
CC(C)CNC(=O)c1coc(COc2ccc3c(c2)C(c2ccccc2)N(C(=O)C(C)C)CC3)n1 (configuration not stated) | n | 39.8µM | u | n | n
Cc1cc(Cl)c2oc(C(=O)N(Cc3c(C)nn(C)c3C)C3CC3)c(C)c2c1 | 7.9µM | u | u | 28µM | n
O=C(NC1CCCCCC1)c1cc(-c2ccc(Cl)cc2Cl)c2nncn2n1 | x | u | 39.8µM | x | n
CSc1ccc(-c2cccc(C(=O)NCC(=O)N3CCN(c4ncccn4)CC3)c2)cc1 | x | u | 22.4µM | x | n
c1ccc2c(c1)COC1(CCNC1)CN2CC1CCCCC1 (configuration not stated) | x | 31.6µM | 79.4µM | x | n
Cc1cccc(OCCc2noc(C3CCCN3C(=O)c3n[nH]c(=O)c4ccccc34)n2)c1 (configuration not stated) | n | u | 39.8µM | n | n
COc1ccc(-c2ccc3ncc(Nc4ccc(CN5CCN(C)CC5)cc4)n3n2)cn1 | n | u | u | n | n
COc1ccc(-c2noc([C@@H]3C[C@@H](O)CN3Cc3ccc(F)cc3)n2)cc1 | n | n | u | 44.7µM | n
O=C(Nc1cc(-c2ccccn2)nn1-c1ccccc1)c1ccccc1Cl | x | n | u | x | n
N#Cc1ccccc1CN1CCNc2nc(CNCc3ccc4c(c3)OCO4)n(Cc3ccccc3)c2C1=O | n | u | u | n | n
O=C(Cc1c[nH]c2ncc(-c3cccnc3)cc12)Nc1ccccc1 | n | 25.1µM | u | n | n
Cc1cccc(-c2noc(CCC(=O)N3CCC(C)(c4noc(C)n4)CC3)n2)c1 | n | u | 44.7µM | n | n
Cc1ccc(-n2nc(C)c([C@@H]3C=C[C@@H](NC(=O)CC(C)(C)CC(=O)O)C3)c2C)cc1Cl | n | u | n | n | n
Cc1ccc(-c2cc(C(=O)N3CCC(Cc4nncn4C(C)C)CC3)c3ccccc3n2)cc1C | n | u | 13µM | 5.6µM | n
O=C(Nc1ccc(F)c(F)c1)N1CCc2c(c3ccccc3n2CC2CC2)C1 | n | u | 12.6µM | n | n
c1ccc(Nc2cc3c(cn2)CN(Cc2cnc[nH]2)CCN3)cc1 | n | u | u | u | n
CNC(=O)[C@H]1C[C@]2(CCCCN(CCO)C2=O)N(C(=O)Cc2cccs2)[C@H]1c1ccco1 | x | u | 35µM | x | x
O=C(Nc1cccc2ccccc12)O[C@@H]1CO[C@H]2[C@@H]1OC[C@@H]2NC(=O)C1CCC1 | n | n | n | n | n
C=CCCC(=O)N1[C@@H](c2ccccc2)[C@@H](C(=O)OCC)C[C@]12CCCCNC2=O | x | u | n | x | x
CN(Cc1ccc(-c2ccccc2)cc1)C(=O)Cc1ccccn1 | u | u | 63.1µM | u | n
CC(C)CN1C(=O)CO[C@H](c2ccc(NC(=O)c3ccccc3)cc2)[C@H]1CO | n | u | 100µM | n | n
CC1CCCC(C)N1C(=O)c1ccc2nc(-c3ccncc3)oc2c1 (configuration not stated) | x | n | 70.8µM | x | n
SMILES | hNpr1 antagonist | 3T3 cytotox | HEK293 tox | FLuc inh | GPT2 inhibitor
O=[S+]([O-])(c1ccccc1)N1CC2(COCCN(c3nccc(C(F)(F)F)n3)C2)C1 | n | u | 89µM | n | u
Cc1nc(N2CCCCC2)n(CC(=O)Nc2cccc(F)c2)c(=O)c1C | n | n | n | n | n
CC1=C[C@@H](CNC(=O)c2cccnc2)[C@H](C(C)C)C[C@H]1Cc1nc2ccc(F)cc2[nH]1 | n | u | u | n | n
O=C(Nc1ccc(Cl)cc1Cl)N1CCc2[nH]c3ccc(F)cc3c2C1 | n | u | u | n | u
Cn1c(CNC(=O)C2(C)CCCCC(=O)N2)nc2ccccc21 (configuration not stated) | n | 39.8µM | 44.7µM | n | n
CS(=O)(=O)c1ccc(CN2CCC[C@H]2c2nc(-c3ccnc(N4CCOCC4)c3)no2)cc1 | n | n | n | n | n
CC(C)c1noc(C2CCCN2C(=O)c2cc(-c3cccs3)n(C)n2)n1 (configuration not stated) | n | n | n | 31.6µM | n
O=C(Cc1ccccn1)NC1CCN(c2nccc(Nc3ccccc3F)n2)CC1 | x | u | n | x | n
COc1ccc(CC(=O)N2CCN(c3nccc(Nc4ccc(OC)cc4)n3)CC2)cc1 | x | n | u | x | n
O=C(c1ccc2oc(-c3ccnc(Cl)c3)nc2c1)N1CCOCC1 | x | 35µM | u | x | n
COc1cc(OC)cc(C(=O)N2CCC(Cc3nc(-c4ccccc4)no3)CC2)c1 | u | u | u | n | n
COc1ccccc1CNC(=O)C1CCN(C(=O)c2ccc(-c3cncnc3)cc2)CC1 | x | u | u | x | n
CSc1cccc(NC(=O)c2ccc3c(c2)N(C)C2CCCCCN2C3=O)c1 (configuration not stated) | n | 31.6µM | 17.8µM | u | n
Cc1ccc(-c2ccccc2CN2CCN([S+](=O)([O-])c3c(C)noc3C)CC2)cc1Cl | x | u | u | x | n
CC(=O)N1CCc2c(c3ccccc3n2C)C1 | n | n | n | n | u
Cc1noc(C)c1-c1cc(-c2ccc(CO)cc2)cn2cncc12 | n | u | u | n | n
COc1ccc(-c2noc([C@@H]3C[C@@H](O)CN3Cc3ncc[nH]3)n2)cc1 | n | n | n | u | n
Cn1nccc1-c1nccc2c(=O)cc(N3CCOCC3)oc12 | n | 50.1µM | u | n | n
CC(=O)Nc1ccc(S(=O)(=O)N[C@H]2CO[C@H]3[C@@H]2OC[C@H]3OC(=O)Nc2ccc(C(C)=O)cc2)cc1 | n | n | n | n | u
O=C1NC(=NC2CCCC2)C2(CCN(CC3CC3)C2)N1c1cc(F)cc(F)c1 (configuration not stated) | x | u | u | x | n
COc1ccc(Nc2ccnc(N3CCN(C(=O)c4ccccc4F)CC3)n2)cc1 | x | 35.5µM | u | x | n
CC(=O)N1CCO[C@@H](COc2ccccn2)[C@@H]1c1ccccc1 | x | n | n | x | n
O=C(NCC1CC1)c1cc(-c2cccc(C(F)(F)F)c2)c2cccn2n1 | x | u | 28µM | x | n
COc1ccccc1-c1cccc(CN2CCC(NC(=O)Nc3ccc(C)c(F)c3)CC2)c1 | x | 20µM | 10µM | x | n
